Measurements from ChEMBL document CHEMBL3988442, “University of Dundee, Small-Polar-MMV Screening Library” (2021).
For some assays here: Entries with a potency or affinity are not part of this list.

What was measured:
Design in all cases: scale not given: direction of the effect not stated beside the values
[1] = target: Protein translocase subunit SecA (Escherichia coli (strain K12)) (UniProt P10408); test: Assay to Identify E. coli SecA ATPase Inhibitors; type: functional; conditions: 30 µM
[2] = target: T1, Ubiquitin-activating enzyme e1, putative (Leishmania donovani (strain BPK282A1)) (UniProt E9BSI1); test: Leishmania donovani Ubiquitin Activating Enzyme (LdE1); type: functional; conditions: 30 µM
T1 sequence (whole entry): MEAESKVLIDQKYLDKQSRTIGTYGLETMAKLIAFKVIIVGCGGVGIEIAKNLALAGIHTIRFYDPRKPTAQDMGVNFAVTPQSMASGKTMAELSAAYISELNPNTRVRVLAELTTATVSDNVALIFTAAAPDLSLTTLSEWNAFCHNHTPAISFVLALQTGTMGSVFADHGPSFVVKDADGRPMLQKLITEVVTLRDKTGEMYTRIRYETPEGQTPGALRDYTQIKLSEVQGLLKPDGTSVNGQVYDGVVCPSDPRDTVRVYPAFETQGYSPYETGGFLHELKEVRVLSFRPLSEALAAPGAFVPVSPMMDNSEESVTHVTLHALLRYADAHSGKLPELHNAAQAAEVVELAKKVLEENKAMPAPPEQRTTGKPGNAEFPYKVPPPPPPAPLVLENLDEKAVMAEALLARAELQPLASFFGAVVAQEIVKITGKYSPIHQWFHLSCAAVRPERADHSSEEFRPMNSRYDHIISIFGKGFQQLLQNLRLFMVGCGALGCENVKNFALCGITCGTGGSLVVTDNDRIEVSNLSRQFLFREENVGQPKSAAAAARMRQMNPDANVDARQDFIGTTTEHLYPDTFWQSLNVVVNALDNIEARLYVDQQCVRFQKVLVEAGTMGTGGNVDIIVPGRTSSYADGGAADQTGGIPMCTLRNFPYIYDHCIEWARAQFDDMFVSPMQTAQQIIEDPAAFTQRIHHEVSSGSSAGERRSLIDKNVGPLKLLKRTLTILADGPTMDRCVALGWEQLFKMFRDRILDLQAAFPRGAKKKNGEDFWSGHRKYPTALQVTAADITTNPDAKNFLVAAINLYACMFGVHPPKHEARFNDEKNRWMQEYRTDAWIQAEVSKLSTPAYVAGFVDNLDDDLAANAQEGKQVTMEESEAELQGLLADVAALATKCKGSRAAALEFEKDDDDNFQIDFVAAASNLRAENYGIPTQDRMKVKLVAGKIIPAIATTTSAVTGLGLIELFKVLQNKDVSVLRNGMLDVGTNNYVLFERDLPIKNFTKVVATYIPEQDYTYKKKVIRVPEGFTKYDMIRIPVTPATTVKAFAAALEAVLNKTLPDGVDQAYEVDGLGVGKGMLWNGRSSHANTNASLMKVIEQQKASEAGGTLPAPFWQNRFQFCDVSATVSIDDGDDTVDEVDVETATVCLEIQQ

[3] = target: AMP-activated protein kinase, AMPK (Homo sapiens) (UniProt P54646+O43741+P54619+Q9UGJ0+Q9Y478+Q13131+Q9UGI9); test: AMP-dependent Kinase enzyme assay. An in vitro enzyme assay that detects ADP turnover that is directly proportional to AMPK activity. This uses naive AMPK that is activated during the assay with MK-8722; type: functional; conditions: 30 µM
[4] = target: Sialic acid-binding Ig-like lectin 9 (Homo sapiens) (UniProt Q9Y336); test: Hs-Siglec9 ALPHAscreen SOP 20170721; conditions: 10 µM
Trypanosoma cruzi = test: Trypanosoma cruzi phosphomannomutase and mannose-1-phosphate guanylyltransferase assay; type: functional; conditions: 10 µM
[5] = target: T2, Arginase-2, mitochondrial (Homo sapiens) (UniProt P78540); test: in vitro enzyme assay to detect the production of urea directly proportional to the activity of Arginase II; type: functional; conditions: 33.3 µM; note: in the data most compounds retested in dose-response had high values
T2 sequence (whole entry): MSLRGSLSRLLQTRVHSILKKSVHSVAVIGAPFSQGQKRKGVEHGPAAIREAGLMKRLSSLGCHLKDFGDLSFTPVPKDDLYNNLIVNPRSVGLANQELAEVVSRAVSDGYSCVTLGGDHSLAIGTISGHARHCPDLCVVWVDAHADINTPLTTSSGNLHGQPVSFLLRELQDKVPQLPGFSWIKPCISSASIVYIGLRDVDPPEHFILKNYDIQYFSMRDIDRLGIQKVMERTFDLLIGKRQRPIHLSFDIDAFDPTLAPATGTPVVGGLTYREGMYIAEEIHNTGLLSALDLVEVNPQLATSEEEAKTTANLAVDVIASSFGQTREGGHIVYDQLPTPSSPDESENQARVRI

[6] = target: T3, Proteasome subunit beta (Trypanosoma cruzi) (UniProt O96673); test: Trypanosoma cruzi proteasome chymotrypsin-like activity (TcProtChymo) assay.; note: in the data most compounds retested in dose-response had high values; type: functional; conditions: 9.37 µM
T3 sequence (whole entry): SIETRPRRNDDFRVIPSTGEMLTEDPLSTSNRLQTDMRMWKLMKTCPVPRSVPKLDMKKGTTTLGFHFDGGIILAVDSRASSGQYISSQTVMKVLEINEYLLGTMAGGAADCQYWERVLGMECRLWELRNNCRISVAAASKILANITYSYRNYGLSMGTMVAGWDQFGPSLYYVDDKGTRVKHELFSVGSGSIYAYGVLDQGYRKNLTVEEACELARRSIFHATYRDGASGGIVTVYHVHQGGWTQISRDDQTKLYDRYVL

Homo sapiens = species on record: Homo sapiens; test: To identify inhibition of the IFN signalling (Jak-Stat) pathway via expression of an eGFP reporter gene under the control of an IFN-stimulated response element (ISRE) containing MxA promoter.; type: functional; conditions: 30 µM
[7] = target: T4, Tyrosyl-tRNA synthetase, putative (Trypanosoma cruzi (strain CL Brener)) (UniProt Q4DSP6); test: Trypanosoma cruzi tyrosyl tRNA synthetase (TcYRS) _High Tyrosine SOP; type: functional; conditions: 30 µM; note: in the data most compounds retested in dose-response had high values
T4 sequence (whole entry): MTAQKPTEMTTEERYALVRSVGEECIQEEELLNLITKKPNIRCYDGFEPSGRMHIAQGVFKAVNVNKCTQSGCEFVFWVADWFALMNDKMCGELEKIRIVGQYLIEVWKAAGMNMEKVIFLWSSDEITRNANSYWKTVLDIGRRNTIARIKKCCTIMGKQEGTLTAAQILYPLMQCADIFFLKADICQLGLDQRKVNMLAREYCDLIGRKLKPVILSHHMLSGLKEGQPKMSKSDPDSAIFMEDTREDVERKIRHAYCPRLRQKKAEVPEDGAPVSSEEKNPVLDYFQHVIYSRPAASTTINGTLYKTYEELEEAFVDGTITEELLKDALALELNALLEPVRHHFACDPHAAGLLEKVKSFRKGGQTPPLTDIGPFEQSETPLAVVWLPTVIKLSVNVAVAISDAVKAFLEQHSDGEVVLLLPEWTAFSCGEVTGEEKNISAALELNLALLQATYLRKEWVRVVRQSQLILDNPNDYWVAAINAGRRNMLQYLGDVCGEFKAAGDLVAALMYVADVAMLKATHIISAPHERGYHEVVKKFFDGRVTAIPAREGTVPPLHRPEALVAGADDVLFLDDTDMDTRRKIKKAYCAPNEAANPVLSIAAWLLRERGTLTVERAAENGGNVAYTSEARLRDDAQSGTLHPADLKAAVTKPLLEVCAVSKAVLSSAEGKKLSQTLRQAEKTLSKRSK

[8] = target: T4, Tyrosyl-tRNA synthetase, putative (Trypanosoma cruzi (strain CL Brener)); test: Trypanosoma cruzi tyrosyl tRNA synthetase (TcYRS) SOP; type: functional; conditions: 30 µM
[9] = target: Chromo domain-containing protein 1 (Saccharomyces cerevisiae (strain ATCC 204508 / S288c) (Baker's yeast)) (UniProt P32657); test: ScCHD-1 Enzyme Inhibition Assay; type: functional; conditions: 30 µM; note: in the data most compounds retested in dose-response had high values
Chromo domain-containing protein 1 (Saccharomyces cerevisiae (strain ATCC 204508 / S288c) (Baker's yeast)), sequence (P32657 whole entry, the tested form may be a part): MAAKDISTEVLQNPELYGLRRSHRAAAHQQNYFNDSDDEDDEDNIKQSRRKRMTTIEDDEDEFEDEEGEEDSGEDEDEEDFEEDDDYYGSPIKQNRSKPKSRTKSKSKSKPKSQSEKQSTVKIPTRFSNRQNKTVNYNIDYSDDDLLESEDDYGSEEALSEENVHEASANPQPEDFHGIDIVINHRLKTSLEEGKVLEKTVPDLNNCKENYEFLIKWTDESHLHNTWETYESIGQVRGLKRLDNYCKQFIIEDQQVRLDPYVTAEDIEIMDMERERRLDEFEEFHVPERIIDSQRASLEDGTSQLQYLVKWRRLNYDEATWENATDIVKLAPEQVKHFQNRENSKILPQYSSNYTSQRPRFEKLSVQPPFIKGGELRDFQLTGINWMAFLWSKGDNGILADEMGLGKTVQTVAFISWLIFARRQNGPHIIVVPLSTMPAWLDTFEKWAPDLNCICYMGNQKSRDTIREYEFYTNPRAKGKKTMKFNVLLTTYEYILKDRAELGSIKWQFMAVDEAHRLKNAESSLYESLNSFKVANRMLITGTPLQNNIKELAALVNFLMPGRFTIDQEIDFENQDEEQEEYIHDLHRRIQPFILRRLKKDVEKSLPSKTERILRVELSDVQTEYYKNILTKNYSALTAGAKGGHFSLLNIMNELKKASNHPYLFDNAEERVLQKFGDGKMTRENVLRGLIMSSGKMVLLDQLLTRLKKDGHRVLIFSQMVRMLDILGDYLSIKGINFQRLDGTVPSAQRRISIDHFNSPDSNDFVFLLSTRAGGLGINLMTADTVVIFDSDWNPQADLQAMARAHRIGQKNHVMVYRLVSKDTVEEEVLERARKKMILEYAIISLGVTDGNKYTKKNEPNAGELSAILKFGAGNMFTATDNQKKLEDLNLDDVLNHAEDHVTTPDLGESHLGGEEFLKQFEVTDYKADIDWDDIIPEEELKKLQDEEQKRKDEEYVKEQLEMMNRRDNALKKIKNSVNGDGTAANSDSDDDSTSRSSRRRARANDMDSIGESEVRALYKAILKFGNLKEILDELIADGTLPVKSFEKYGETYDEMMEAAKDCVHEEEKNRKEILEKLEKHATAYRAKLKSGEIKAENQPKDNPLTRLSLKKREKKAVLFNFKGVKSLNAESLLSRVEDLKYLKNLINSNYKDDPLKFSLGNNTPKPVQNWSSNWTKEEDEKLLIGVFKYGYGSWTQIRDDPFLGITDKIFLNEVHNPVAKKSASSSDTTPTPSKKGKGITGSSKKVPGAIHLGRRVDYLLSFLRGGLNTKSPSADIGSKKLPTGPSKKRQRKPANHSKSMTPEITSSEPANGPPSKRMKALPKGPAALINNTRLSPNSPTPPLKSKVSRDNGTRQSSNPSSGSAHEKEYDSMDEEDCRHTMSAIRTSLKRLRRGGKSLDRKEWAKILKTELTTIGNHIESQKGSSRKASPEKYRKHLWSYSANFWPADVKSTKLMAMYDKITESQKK

Sialic acid-binding Ig-like lectin 9 (Homo sapiens), sequence (Q9Y336 whole entry): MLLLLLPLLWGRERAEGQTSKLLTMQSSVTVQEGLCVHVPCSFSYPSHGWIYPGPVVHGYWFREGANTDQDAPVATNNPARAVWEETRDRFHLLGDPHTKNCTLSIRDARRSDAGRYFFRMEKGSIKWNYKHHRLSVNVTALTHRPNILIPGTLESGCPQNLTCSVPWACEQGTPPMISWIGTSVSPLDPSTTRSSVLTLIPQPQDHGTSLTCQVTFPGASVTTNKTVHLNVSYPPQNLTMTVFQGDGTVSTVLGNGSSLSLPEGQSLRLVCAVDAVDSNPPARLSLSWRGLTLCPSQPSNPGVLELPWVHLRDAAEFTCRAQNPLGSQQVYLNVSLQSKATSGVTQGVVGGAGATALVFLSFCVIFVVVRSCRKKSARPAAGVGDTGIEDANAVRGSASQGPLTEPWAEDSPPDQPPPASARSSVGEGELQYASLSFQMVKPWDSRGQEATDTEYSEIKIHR
Protein translocase subunit SecA (Escherichia coli (strain K12)), sequence (P10408 whole entry): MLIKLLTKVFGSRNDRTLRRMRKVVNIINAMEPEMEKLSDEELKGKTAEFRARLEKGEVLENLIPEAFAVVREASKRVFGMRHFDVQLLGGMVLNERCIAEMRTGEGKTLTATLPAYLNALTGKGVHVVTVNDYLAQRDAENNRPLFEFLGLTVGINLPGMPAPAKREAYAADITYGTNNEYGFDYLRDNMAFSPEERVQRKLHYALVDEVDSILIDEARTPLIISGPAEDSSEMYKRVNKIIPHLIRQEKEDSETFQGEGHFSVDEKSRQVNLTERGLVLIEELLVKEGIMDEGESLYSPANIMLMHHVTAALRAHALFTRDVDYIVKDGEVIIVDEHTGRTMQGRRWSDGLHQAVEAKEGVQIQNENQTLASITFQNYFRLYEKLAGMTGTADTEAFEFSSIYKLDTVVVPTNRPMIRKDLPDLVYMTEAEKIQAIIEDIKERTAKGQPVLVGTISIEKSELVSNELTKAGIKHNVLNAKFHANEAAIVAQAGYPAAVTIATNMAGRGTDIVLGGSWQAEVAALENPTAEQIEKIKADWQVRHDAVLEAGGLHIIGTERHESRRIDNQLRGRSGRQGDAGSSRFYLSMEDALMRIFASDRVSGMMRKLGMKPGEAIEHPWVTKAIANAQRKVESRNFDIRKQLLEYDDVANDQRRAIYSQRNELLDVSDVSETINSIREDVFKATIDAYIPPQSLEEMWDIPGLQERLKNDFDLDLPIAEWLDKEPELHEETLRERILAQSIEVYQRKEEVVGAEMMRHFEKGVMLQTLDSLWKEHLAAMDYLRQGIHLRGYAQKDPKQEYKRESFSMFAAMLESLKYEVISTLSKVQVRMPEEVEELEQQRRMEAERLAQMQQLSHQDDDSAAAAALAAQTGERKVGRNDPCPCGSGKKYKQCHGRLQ

| Structure (SMILES) | Percent Effect [1] [%] | Percent Effect [2] [%] | Percent Effect [3] [%] | Percent Effect [4] [%] | Percent Effect (Trypanosoma cruzi) [%] | Percent Effect [5] [%] | Percent Effect [6] [%] | Percent Effect (Homo sapiens) [%] | Percent Effect [7] [%] | Percent Effect [8] [%] | Percent Effect [9] [%] |
| --- | --- | --- | --- | --- | --- | --- | --- | --- | --- | --- | --- |
| Cc1ccoc1C(=O)N1C[C@H]2CCC[C@@]2(COCc2ccncc2)C1 | -1.22 | 18.2 | -2.61 | 3.02 | 2.66 | -3.23 | -2.44 | 1.6 | 5.29 | 11.5 | -4.37 |
| CCNc1cc2c(nn1)CCN(C(=O)c1ccc3cc[nH]c3c1)C2 | -5.7 | 5.26 | 1.7 | 1.43 | 6.96 | -2.3 | 1.34 | -2.63 | 8.33 | 19.5 | -7.29 |
| CC1(C)CC(N2Cc3nc(N4CCOCC4)ncc3C2=O)CC(C)(C)N1 | -6.55 | 2.6 | 1.41 | 1.23 | -9.93 | 2.76 | 10.8 | 13.3 | 0 | -1.24 | -0.541 |
| CN(Cc1ccc(Cl)s1)C(=O)c1cccc(OCC(N)=O)c1 | 1.02 | 5.41 | 0.84 | -1.09 | -3.09 | 0.952 | 11.2 | 15.1 | 4.76 | 14.6 | -3.46 |
| CC(=O)c1cccc(NC(=O)Cn2cc(I)cn2)c1 | -6.3 | -2.63 | 12 | 2.47 | -2.43 | 11.8 | 9.3 | -2.61 | -2.13 | 2.6 | 63 |
| Cc1nc(C2CCCN(C(=O)c3cc(Cl)c[nH]3)C2)no1 (stereo unspecified) | -5.67 | 12.7 | -0.617 | 10.9 | 3.87 | -6.46 | 1.88 | -5.6 | 5.42 | 13.9 | -7.78 |
| Cc1ccccc1CSCCn1nc2ccccn2c1=O | -1.42 | 15.6 | 7.92 | -4.64 | -2.06 | 4 | 10.9 | 18.9 | 4.76 | 18.8 | -32.9 |
| CCc1nc2n(n1)CC(NCc1ccnc(-c3ccccc3)n1)CC2 (stereo unspecified) | -0.451 | 0 | -2.11 | 2.45 | 6.26 | 3.6 | -4.32 | -20.9 | 3.45 | 6.17 | 0.195 |
| Nc1ncc2c(n1)CN(C1CCCC1)C2=O | -4.34 | 10.4 | -3.73 | 9.11 | 4.82 | -168 | 19.5 | -17.3 | 10.8 | 21 | 121 |
| CN(C)C(C(=O)N1CCC(N2CCSCC2)CC1)c1ccccc1F (stereo unspecified) | -0.819 | 12.5 | -3.64 | 4.95 | 1.46 | 22.5 | 20.7 | -4.19 | 10.5 | 20.5 | -1.59 |
| NC(=O)C1CCN(CCc2ccc(NC(=O)C3CCC3)cc2)CC1 | -4.73 | 8.11 | -5.62 | 9.13 | 2.14 | -0.554 | 2.87 | 6.62 | 6.93 | 23.2 | -5.51 |
| O=C(Cc1ccccn1)N1CCN(C(=O)c2cccc3[nH]ncc23)CC1 | -1.44 | 3.8 | 15.9 | -3.99 | -0.103 | 2.8 | 5.15 | 4.63 | 5.21 | 5.06 | -0.724 |
| Fc1cccc(N2CCCC3(CN(Cc4ccncc4)CCO3)C2)c1 (stereo unspecified) | -2.7 | 5.33 | 13.4 | 2.73 | -6.5 | 6.29 | 8.02 | 29.6 | 6.38 | 11.5 | -3.18 |
| COc1cccc(COCC(=O)N2CCCC(N3CCCC3)CC2)c1 (stereo unspecified) | -1.29 | -10.5 | 4.62 | -2.23 | 2.26 | 0 | 6.52 | -5.01 | 14.2 | 7.32 | -0.94 |
| O=S(=O)(NCC1CCN(c2ccccn2)CC1)c1ccccc1F | -1.81 | 23.4 | 0.655 | -16.3 | 3.25 | -5.81 | 12 | 14.5 | 2.12 | 14.1 | -12.6 |
| Cc1n[nH]c(C2CN(C(=O)c3cc(C4CC4)[nH]n3)CCO2)n1 (stereo unspecified) | -3.77 | 13 | 3.73 | 15.3 | -0.0979 | 0.632 | 9.78 | -11 | 5.71 | 11.8 | -11.2 |
